Screening results: PubChem BioAssay, National Center for Advancing Translational Sciences (NCATS)
Sampled rows, rich in hits. Any-hit rate of the full collection: about 9.2%.
SMN2 splice enh – increases expression of the SMN2 splice variant; HEK293 SMN2-luciferase splicing reporter, luminescence, 30-36 h; Potency, µM (top dose mostly 46.1 µM), for inactives: at the highest dose activity change, positive = activation, hits mostly activators; hit rate 2.8% among 210,000; AID 1458; also: % of control where 0% means no effect; nearly all actives have a fitted effect of over 55% in size
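HEK293 cells carry an SMN2 […]–luciferase reporter in which exon 7 inclusion puts luciferase in frame. Cells were plated 10-12 h before compound addition, then incubated 30-36 h at 37C. ONE-Glo luminescence was read; sodium butyrate at 4.5 mM final served as control.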
FLuc counter – counter-screen for miR-21 project: firefly luciferase inhibitors or activators. P08659. purified FLuc, Km substrates, luminescence inhibition. Potency, µM (titrated, usually from 57.5 µM), for inactives: at the highest dose activity change, negative = inhibition, most hits filed as inhibitors. hit rate 6.9% among 360,000;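 also: plate controls were vehicle for no effect and reference inhibitor for full effect; nearly all actives have a fitted effect of over 55% in size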
Target sequence (P08659 whole entry, looked up): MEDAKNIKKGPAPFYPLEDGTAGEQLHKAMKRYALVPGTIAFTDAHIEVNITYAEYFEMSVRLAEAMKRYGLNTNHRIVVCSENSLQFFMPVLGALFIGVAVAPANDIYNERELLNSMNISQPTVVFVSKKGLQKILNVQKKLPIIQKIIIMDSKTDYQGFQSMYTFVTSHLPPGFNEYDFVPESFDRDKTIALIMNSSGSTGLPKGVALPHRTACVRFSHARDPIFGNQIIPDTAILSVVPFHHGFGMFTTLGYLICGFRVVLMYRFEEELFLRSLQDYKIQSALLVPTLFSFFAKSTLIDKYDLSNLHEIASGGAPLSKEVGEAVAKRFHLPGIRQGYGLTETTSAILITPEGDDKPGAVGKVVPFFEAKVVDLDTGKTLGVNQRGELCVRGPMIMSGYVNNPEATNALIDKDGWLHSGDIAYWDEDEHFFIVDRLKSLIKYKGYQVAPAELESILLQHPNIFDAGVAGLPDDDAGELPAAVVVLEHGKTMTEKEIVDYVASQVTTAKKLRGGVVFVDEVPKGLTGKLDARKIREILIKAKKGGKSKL
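Purified P. pyralis luciferase (10nM final) with 10uM D-luciferin and 10uM ATP (Km levels) in 50mM Tris acetate pH 7.5, 10mM Mg acetate, 0.01% Tween-20, 0.05% BSA; qHTS 6-point titration, ~60 µM downward; luminescence read.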
NPC1 promoter act – activators of NPC1 promoter; Huh7 NPC1 promoter luciferase reporter, 24 h; Potency, µM (titrated, usually from 9.22 µM), inactives show at the top dose activation, usual class: activators; hit rate 2.4% among 320,000; AID 485313; also: % of control where 0% means no effect; nearly all actives have a fitted effect of over 60% in size
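NPC1 promoter–luciferase Huh7 cells; 24 h compound; luminescence.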
ELG1 DNA repair – inhibitors of ELG1-dependent DNA repair in HEK293T cells; HEK293T ELG1-luciferase reporter, luminescence, 16 h; DNA damage induced by 5-fluorouridine; Potency, µM (doses to about 46.1 µM), without a hit: top-dose activity change, negative = inhibition, actives largely listed as inhibitors; hit rate 2.3% among 330,000; also: % is scaled to controls: 0 for no effect and ±100 for the full control effect; nearly all actives have a fitted effect of over 55% in size
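Quantitative HTS, concentration-response format. 2,000 cells/well co-treated with 5-fluorouridine and compound, 16 hr in 5% CO2 at 37 °C; ONE-Glo luminescence read after 30 min.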
ELG1 genotox – genotoxicity induction in ELG1-luciferase HEK293T cells | HEK293T ELG1-luciferase reporter, luminescence, 16 h | Potency, µM (top dose mostly 46 µM), for inactives: at the highest dose activity change, positive = activation, hits mostly activators | hit rate 1.3% among 330,000; also: % of control where 0% means no effect; nearly all actives have a fitted effect of over 60% in size
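After overnight (16 hr) compound treatment at 37 °C, ELG1-luciferase HEK293T cells were lysed with ONE-Glo; luminescence quantified 30 min later at room temperature.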
Rab9 promoter act – activates the Rab9 promoter | Potency, µM (top dose mostly 9.22 µM), for inactives: top-dose activation, negative = inhibition, usual class: activators | hit rate 2.8% among 320,000 | AID 485297 | Huh7 Rab9 promoter-luciferase reporter, luminescence, 24 h; also: % of control where 0% means no effect; nearly all actives have a fitted effect of over 60% in size
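Rab9 promoter-driven luciferase in stably transfected Huh7 cells; 1500 cells/well rested 2 h, exposed to compound in DMSO for 24 h at 37 °C, 5% CO2. Luminescence read 10 min after adding luciferase reagent at ambient temperature.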
An asterisk follows results filed as active; u = inconclusive; x = not tested or not shown. Calls follow the shape of the dose curve; as a rule, active = well fitted curve in the direction sought with a large enough effect; inconclusive = small, poorly fitted or top-dose-only effect, or another doubt; inactive = no such curve, though single readings can be large; an effect the other way counts as inactive or inconclusive. Potency is read from the fitted curve at half-maximal effect.

SMILES	SMN2 splice enh	FLuc counter	NPC1 promoter act	ELG1 DNA repair	ELG1 genotox	Rab9 promoter act
CC(C)OC(=O)c1c2c(n3ccccc13)C(=O)c1ccccc1C2=O	1%	-7%	-3%	18µM*	-4%	19%
Cc1ccccc1-c1ccc(/C=C2/SC(N3CCOCC3)=NC2=O)o1	x	u	-5%	8.2µM*	-2%	-9%
O=S(=O)(c1ccccc1)n1nc(-c2ccc(Cl)cc2)nc1NCc1ccccc1	19%	2%	x	x	x	x
Cc1ccc(NC(=O)c2oc3ccc(S(=O)(=O)N4CCCCC4)cc3c2C)c(C)c1	x	1%	x	x	x	x
COc1ccc(/C=N/NC(=O)c2ccccc2OCc2ccccc2)c(OC)c1	-14%	17µM*	-2%	u	-12%	1%
CCOc1cnn(-c2cc(Oc3ccc(C)cc3)ncn2)c(=O)c1Cl	-27%	2%	0%	9%	-3%	2%
Cc1ccccc1NC(=O)c1ccc(C)c(S(=O)(=O)N2CCN(C)CC2)c1	x	2%	-4%	5%	2%	0%
CCOc1ccccc1N1CC(C(=O)NC2CCCCCC2)CC1=O (centres undefined)	x	x	x	u	-1%	x
CCOC(=O)C(C)N1C(=O)S/C(=C/c2cc(C)n(-c3ccccn3)c2C)C1=O (centres undefined)	29%	8.5µM*	2.5µM*	u	u	2.2µM*
CCCn1ccc2c(OCC(=O)NCc3ccccc3Cl)cccc2c1=O	x	-6%	x	x	x	x
O=C(N/N=C/c1ccc(Br)s1)Nc1ccccc1	28%	u	27%	u	13%	u
COC(=O)NC(CCc1ccccc1)C(C(=O)OC)C(=O)OC (centres undefined)	-2%	x	x	x	x	x
Cc1cc(C)cc(OCC(=O)Nc2nc3c(s2)CC(C(C)(C)C)CC3)c1 (centres undefined)	x	12µM*	x	x	x	x
O=C(NNC1=C(C(=O)C(F)(F)F)CCC1)c1ccccc1Cl	10%	2%	-5%	u	-2%	-15%
O=C(NN=Cc1ccccc1Cl)c1ccc(-n2cnnn2)cc1	x	x	x	u	3%	x
Cc1csc(NC(=O)C(C)Oc2ccc(Cl)cc2C)n1 (centres undefined)	x	u	3%	13%	2%	0%
Cc1cccc(N2C(=O)CSC23C(=O)N(CC(=O)NCCc2ccccc2)c2ccccc23)c1 (centres undefined)	x	-1%	x	x	x	x
O=C1CCCN1CCCNC(=S)Nc1ccccc1	x	0%	0%	21%	-2%	-5%
CC1CCN(C(=O)c2c(NC(=O)c3ccccc3F)sc3c2CCC(C(C)(C)C)C3)CC1 (centres undefined)	-5%	-1%	x	x	x	x
CC(=O)Nc1cc(C(=O)NCCN2CCN(Cc3ccccc3)CC2)ccc1Sc1ccc(C)cc1	-38%	-1%	-9%	u	-11%	0%
COc1ccc(S(=O)(=O)N2CCCCCC2)cc1C(=O)N1CCCCC1	x	17µM*	-6%	-6%	u	-1%
COc1ccc(OC(=O)c2cnn(-c3ccccc3)c2C)cc1	u	4.8µM*	3.2µM*	u	u	3.2µM*
